Out of some 5,500 compounds screened, about 2,000 (36%) were called active. Inconclusive results (about 18%) are left out. No stated cut-off is given here; in the data, active means normalized growth mostly below about 0.91 (no sharp cut-off); inconclusive means no clear call, values can overlap the other calls; inactive means mostly above about 0.92. The list shows a part of the results.
Assay: chemical genetic growth profiling, strain panel (AID 1159580);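 further: tested at 20 µM; growth read once vehicle control cultures reached saturation at 30 °C; 1 = growth at the plate median or of vehicle wells; lower values mean less growth of the strain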
Conditions: growth OD

Measured: normalized growth

C[C@H]1[C@H]2CCC3C4CC=C5C[C@@H](N(C)C)CC[C@]5(C)C4CC[C@@]32CN1C (some centres not stated)
inactive: S. cerevisiae deletion strains, locus YJR075W, strain HOC1, hits give low values 0.974 | S. cerevisiae deletion strains, locus YKL009W, strain mrt4, hits give low values 0.985 | S. cerevisiae deletion strains, locus YKL068W, hits give low values 0.989 | S. cerevisiae deletion strains, locus YKL085W, strain MDH1 (second series), hits give low values 0.997 | S. cerevisiae deletion strains, locus YKL085W, strain MDH1, hits give low values 0.997 | S. cerevisiae deletion strains, locus YKL160W, strain elf1, hits give low values 0.995 | S. cerevisiae deletion strains, locus YKL190W, strain CNB1, hits give low values 0.98 | S. cerevisiae deletion strains, locus YKR001C, strain vps1, hits give low values 0.989 | S. cerevisiae deletion strains, locus YKR026C, strain gcn3, hits give low values 0.99 | S. cerevisiae deletion strains, locus YKR091W, strain srl3, hits give low values 0.995 | S. cerevisiae deletion strains, locus YLL001W, strain dnm1, hits give low values 0.98 | S. cerevisiae deletion strains, locus YLL026W, hits give low values 0.987 | S. cerevisiae deletion strains, locus YLL041C, strain sdh2, hits give low values 1 | S. cerevisiae deletion strains, locus YLR027C, strain aat2, hits give low values 0.996 | S. cerevisiae deletion strains, locus YLR039C, strain RIC1, hits give low values 1.01 | S. cerevisiae deletion strains, locus YLR058C, strain SHM2, hits give low values 0.98 | S. cerevisiae deletion strains, locus YLR102C, strain apc9, hits give low values 0.992 | S. cerevisiae deletion strains, locus YLR113W, strain HOG1, hits give low values 1.02 | S. cerevisiae deletion strains, locus YLR221C, strain rsa3, hits give low values 0.997 | S. cerevisiae deletion strains, locus YLR258W, strain gsy2, hits give low values 0.975 | S. cerevisiae deletion strains, locus YLR262C, strain YPT6 (second series), hits give low values 1 | S. cerevisiae deletion strains, locus YLR262C, strain YPT6, hits give low values 0.962 | S. cerevisiae deletion strains, locus YLR268W, strain sec22, hits give low values 1.02 | S. cerevisiae deletion strains, locus YLR320W, strain mms22, hits give low values 0.955 | S. cerevisiae deletion strains, locus YLR330W, strain CHS5, hits give low values 0.992 | S. cerevisiae deletion strains, locus YLR342W, strain FKS1 (second series), hits give low values 0.986 | S. cerevisiae deletion strains, locus YLR342W, strain FKS1, hits give low values 0.991 | S. cerevisiae deletion strains, locus YLR357W, strain rsc2, hits give low values 0.955 | S. cerevisiae deletion strains, locus YLR370C, strain arc18, hits give low values 0.992 | S. cerevisiae deletion strains, locus YLR371W, strain rom2, hits give low values 0.981 | S. cerevisiae deletion strains, locus YLR384C, strain iki3, hits give low values 0.983 | S. cerevisiae deletion strains, locus YLR418C, strain cdc73, hits give low values 0.937 | S. cerevisiae deletion strains, locus YML016C, strain PPZ1, hits give low values 0.993 | S. cerevisiae deletion strains, locus YML032C, strain rad52, hits give low values 0.94 | S. cerevisiae deletion strains, locus YML120C, strain ndi1, hits give low values 1.01 | S. cerevisiae deletion strains, locus YML124C, strain tub3, hits give low values 0.996 | S. cerevisiae deletion strains, locus YMR058W, strain fet3, hits give low values 0.993 | S. cerevisiae deletion strains, locus YMR078C, strain ctf18, hits give low values 0.988 | S. cerevisiae deletion strains, locus YMR125W, strain sto1, hits give low values 0.947 | S. cerevisiae deletion strains, locus YMR129W, hits give low values 0.997 | S. cerevisiae deletion strains, locus YMR205C, strain PFK2, hits give low values 0.935 | S. cerevisiae deletion strains, locus YMR223W, strain ubp8, hits give low values 0.972 | S. cerevisiae deletion strains, locus YMR231W, strain pep5, hits give low values 0.994 | S. cerevisiae deletion strains, locus YMR263W, strain SAP30, hits give low values 0.987 | S. cerevisiae deletion strains, locus YMR307W, strain GAS1, hits give low values 0.874 | S. cerevisiae deletion strains, locus YNL067W, strain RPL9B, hits give low values 0.978 | S. cerevisiae deletion strains, locus YNL071W, strain lat1, hits give low values 0.987 | S. cerevisiae deletion strains, locus YNL128W, strain TEP1, hits give low values 0.981 | S. cerevisiae deletion strains, locus YNL153C, strain GIM3, hits give low values 0.982 | S. cerevisiae deletion strains, locus YNL183C, strain NPR1, hits give low values 0.973 | S. cerevisiae deletion strains, locus YNL209W, strain ssb2, hits give low values 1 | S. cerevisiae deletion strains, locus YNL233W, strain BNI4, hits give low values 1 | S. cerevisiae deletion strains, locus YNL248C, strain rpa49, hits give low values 0.991 | S. cerevisiae deletion strains, locus YNL250W, strain rad50, hits give low values 0.965 | S. cerevisiae deletion strains, locus YNL271C, strain bni1, hits give low values 0.988 | S. cerevisiae deletion strains, locus YNL298W, strain CLA4, hits give low values 0.977 | S. cerevisiae deletion strains, locus YNL307C, strain MCK1, hits give low values 0.988 | S. cerevisiae deletion strains, locus YNL322C, strain KRE1 (second series), hits give low values 0.992 | S. cerevisiae deletion strains, locus YNL322C, strain KRE1, hits give low values 0.994 | S. cerevisiae deletion strains, locus YNR049C, strain mso1, hits give low values 0.997 | S. cerevisiae deletion strains, locus YNR052C, strain pop2, hits give low values 0.978 | S. cerevisiae deletion strains, locus YOL006C, strain TOP1, hits give low values 0.991 | S. cerevisiae deletion strains, locus YOL012C, strain htz1 0.864 | S. cerevisiae deletion strains, locus YOL147C, strain pex11, hits give low values 0.991 | S. cerevisiae deletion strains, locus YOR001W, strain rrp6, hits give low values 1.02 | S. cerevisiae deletion strains, locus YOR061W, strain CKA2, hits give low values 0.96 | S. cerevisiae deletion strains, locus YOR069W, strain VPS5, hits give low values 1 | S. cerevisiae deletion strains, locus YOR070C, strain gyp1, hits give low values 0.993 | S. cerevisiae deletion strains, locus YOR080W, strain dia2, hits give low values 0.978 | S. cerevisiae deletion strains, locus YOR083W, strain WHI5, hits give low values 1 | S. cerevisiae deletion strains, locus YOR106W, strain vam3, hits give low values 1 | S. cerevisiae deletion strains, locus YOR136W, strain idh2, hits give low values 0.991 | S. cerevisiae deletion strains, locus YOR144C, strain elg1, hits give low values 0.991 | S. cerevisiae deletion strains, locus YOR184W, strain ser1, hits give low values 0.963 | S. cerevisiae deletion strains, locus YOR231W, strain MKK1, hits give low values 1.01 | S. cerevisiae deletion strains, locus YOR265W, strain rbl2, hits give low values 0.991 | S. cerevisiae deletion strains, locus YOR270C, strain vph1, hits give low values 1 | S. cerevisiae deletion strains, locus YOR290C, strain snf2, hits give low values 0.96 | S. cerevisiae deletion strains, locus YOR316C, strain cot1, hits give low values 0.989 | S. cerevisiae deletion strains, locus YPL051W, strain arl3, hits give low values 1 | S. cerevisiae deletion strains, locus YPL055C, strain LGE1, hits give low values 0.952 | S. cerevisiae deletion strains, locus YPL078C, strain atp4, hits give low values 1.01 | S. cerevisiae deletion strains, locus YPL106C, strain sse1, hits give low values 0.977 | S. cerevisiae deletion strains, locus YPL240C, strain hsp82, hits give low values 0.993 | S. cerevisiae deletion strains, locus YPL241C, strain CIN2, hits give low values 0.994 | S. cerevisiae deletion strains, locus YPL256C, strain CLN2, hits give low values 1.01 | S. cerevisiae deletion strains, locus YPR119W, strain clb2, hits give low values 1.01 | S. cerevisiae deletion strains, locus YPR141C, strain kar3, hits give low values 0.98 | S. cerevisiae deletion strains, locus YPR163C, strain tif3, hits give low values 0.986 | S. cerevisiae deletion strains, locus YPR167C, strain met16, hits give low values 0.987 | S. cerevisiae deletion strains, strain wtn01, hits give low values 1.02 | S. cerevisiae strains, strain wild type, hits give low values 0.981
